# “And” between values parts separate entries of the source, which are not always exact repeats. Identical values can stand only once. The source made the active and inactive calls.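 How the source made its calls, unless noted: active means thallium flux through the channel raised or lowered by more than 3 SD from vehicle-only wells, actives on both sides; inactive means the rest.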
# Legend:
# F380Y = experiment: modulators of BK channel variants, profiling panel, selectivity assay, cell-based, U2OS BacMam, thallium flux, beta subunits (AID 1259406); conditions: at 30 µM;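 further: initial slope of Thallos dye fluorescence rise after thallium is added; log ratio against the mean of 0.3% DMSO vehicle wells on the same plate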
# F380Y/beta1 = experiment: as above; conditions: at 30 µM
# F380Y/beta2Delta = experiment: as above; conditions: at 30 µM
# F380Y/beta4 = experiment: as above; conditions: at 30 µM
# [1] = target: Calcium-activated potassium channel subunit alpha-1 (Homo sapiens) + Leucine-rich repeat-containing protein 26 (Homo sapiens) (UniProt Q12791+Q2I0M4); experiment: as above; conditions: F380Y/Slo1WT/gamma1, at 30 µM
# Sequence of Calcium-activated potassium channel subunit alpha-1 (Homo sapiens) + Leucine-rich repeat-containing protein 26 (Homo sapiens) (Q2I0M4 whole entry, looked up, one chain of several): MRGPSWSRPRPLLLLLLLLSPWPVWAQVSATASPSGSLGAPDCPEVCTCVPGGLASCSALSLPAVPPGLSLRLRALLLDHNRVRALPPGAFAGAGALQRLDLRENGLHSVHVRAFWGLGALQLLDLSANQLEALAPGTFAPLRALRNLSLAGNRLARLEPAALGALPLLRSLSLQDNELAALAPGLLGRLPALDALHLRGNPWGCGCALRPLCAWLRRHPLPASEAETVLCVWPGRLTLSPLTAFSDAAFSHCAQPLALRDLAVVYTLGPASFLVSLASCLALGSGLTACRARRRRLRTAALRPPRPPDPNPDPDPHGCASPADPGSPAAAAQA
# R275C = experiment: as above; conditions: at 30 µM
# R275C/beta1 = experiment: as above; conditions: at 30 µM
# R275C/beta2Delta = experiment: as above; conditions: at 30 µM
# R275C/beta4 = experiment: as above; conditions: at 30 µM
# R275C/Slo1WT/beta2 = experiment: as above; conditions: at 30 µM
# [2] = Cy5 fluorescence interference with SSB-bound oligo, artefact control for HCV NS3 helicase inhibitor project, biochemical, NIH Clinical Collection, E. coli SSB (AID 743268; call rule not given here)
# [3] = tested on: Hepatitis C virus NS3 helicase; experiment: HCV NS3 helicase inhibitors, primary screen, biochemical, fluorescence polarization, NIH Clinical Collection (AID 743270; call rule not given here); conditions: NS3 helicase binding to Cy5-dT15 DNA, stronger effect = higher value, concentration not given here
# [4] = target: Single-stranded DNA-binding protein (Escherichia coli (strain K12)) (UniProt P0AGE0); experiment: E. coli SSB displacement from DNA, counter-screen for HCV NS3 helicase inhibitor project, biochemical, fluorescence polarization, NIH Clinical Collection (AID 743271; in the data active means inhibition above about 28%); conditions: stronger effect = higher value, concentration not given here
# [5] = fluorescence interference in NS3h assay format, artefact control for HCV NS3 helicase inhibitor project, biochemical, NIH Clinical Collection (AID 743272; call rule not given here;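 further: HCV NS3 helicase with a Cy5 labelled single stranded DNA probe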); conditions: fluorescence interference counterscreen, stronger effect = lower value
# [6] = modulation of C. elegans fzo-1 (AID 1259413; call rule not given here;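 further: fzo-1 mutant C. elegans worms in liquid wells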); conditions: C. elegans fzo-1 modulator screen, mean read-out; stronger effect = higher value
# [7] = differential killing of epithelial or mesenchymal cells, primary screen, imaging, PC-3E GFP, TEM4-18 mCherry, co-culture (AID 1345086;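 active means compounds killing one labelled cell type while sparing the other, by normalised counts and ratio limits, not self-fluorescent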;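 on all read-outs here: cells exposed to compound for 72 h before imaging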;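 on red/green cell ratio (normalised): normalised mesenchymal count divided by normalised epithelial count so high means epithelial killing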); conditions: imaging cell counts, at 1 µM; for red/green cell ratio (normalised): actives lie on both sides, counts scaled to control wells, 1 = unselective
# [8] = survival rescue of mitochondrial mutant cells in low glucose, primary screen, MELAS cybrids, Rieske KO mouse fibroblasts, CellTiter-Glo (AID 1508586;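 active means mean z-score across replicates of 1.96 or higher in either the MELAS or the Rieske mutant cell line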;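 further: z relative to plate mean and SD of compound and empty wells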)
# [9] = liver-stage malaria parasite growth inhibition, primary screen, cell-based, HepG2, luciferase luminescence, HepG2 viability (AID 624349; in the data active means parasite load remaining mostly below about 12%, no sharp cut-off; inactive means mostly above about 10%;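 further: 100% = mean of DMSO negative control wells on the same plate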); conditions: P. berghei liver stage in HepG2, luciferase luminescence, concentration not given here; parasite load remaining: stronger effect = lower value; viability: measured here: HepG2 viability without parasites
# [10] = sensitizers of A549 cells to miR-34 induction, primary screen, imaging, A549 dox-inducible miR-34, nuclei and caspase counts (AID 1347080;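 active means compounds whose cell count with miR-34 switched on is under 0.7 times the count with it off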); conditions: A549 miR-34 inducible, Hoechst nuclei count, 48 h
# [11] = measured here: epithelial PC-3E GFP cell survival
# [12] = measured here: mesenchymal TEM4-18 mCherry cell survival
# [13] = MELAS cybrid survival, CellTiter-Glo 48 h, stronger effect = higher value
# [14] = Rieske KO mouse fibroblast survival, CellTiter-Glo 72 h
# [15] = stronger effect = lower value, cell number ratio, induced over uninduced
# [16] = measured here: relative caspase fold change +Dox/-Dox
# [17] = measured here: total cells with miR-34 induction, stronger effect = lower value
# [18] = measured here: total cells without miR-34 induction
smiles,measurement,setting,value
CN(Cc1nnc(-c2ccc3ccccc3c2)o1)c1nnc(C(F)(F)F)s1,log fold change Tl+ flux,F380Y,0.00202 (inactive)
same,log fold change Tl+ flux,F380Y/beta1,0.0221 (inactive)
same,log fold change Tl+ flux,F380Y/beta2Delta,0.0123 (inactive)
same,log fold change Tl+ flux,F380Y/beta4,-0.0118 (inactive)
same,log fold change Tl+ flux,[1],-0.0041 (inactive)
same,log fold change Tl+ flux,R275C,4.3e-05 (inactive)
same,log fold change Tl+ flux,R275C/beta1,-0.0299 (inactive)
same,log fold change Tl+ flux,R275C/beta2Delta,-0.000282 (inactive)
same,log fold change Tl+ flux,R275C/beta4,-0.0251 (inactive)
same,log fold change Tl+ flux,R275C/Slo1WT/beta2,0.0181 (inactive)
Cc1cnc(C(=O)NCCc2ccc(S(=O)(=O)NC(=O)NC3CCCCC3)cc2)cn1,fluorescence ratio,[2],1.05 (inactive)
same,inhibition,[3],-5% (inactive)
same,inhibition,[4],-2% (inactive)
same,fluorescence ratio,[5],0.98 (inactive)
same,mean signal,[6],228 (inactive)
same,red/green cell ratio (normalised),[7],1.07 (inactive)
same,normalised cell number,[7]; [11],0.87
same,normalised cell number,[7]; [12],0.93
same,z-score,[8]; [13],0.0771 (inactive) and 0.00808 (inactive) and -0.837 (inactive)
same,z-score,[8]; [14],0.368 and 0.143 and -0.894
same,log fold change Tl+ flux,F380Y,-0.0483 (inactive)
same,log fold change Tl+ flux,F380Y/beta1,-0.0347 (inactive)
same,log fold change Tl+ flux,F380Y/beta2Delta,-0.0103 (inactive)
same,log fold change Tl+ flux,F380Y/beta4,0.0321 (inactive)
same,log fold change Tl+ flux,[1],-0.0267 (inactive)
same,log fold change Tl+ flux,R275C,0.0214 (inactive)
same,log fold change Tl+ flux,R275C/beta1,0.0314 (inactive)
same,log fold change Tl+ flux,R275C/beta2Delta,0.0193 (inactive)
same,log fold change Tl+ flux,R275C/beta4,0.0322 (inactive)
same,log fold change Tl+ flux,R275C/Slo1WT/beta2,0.0429 (inactive)
CC[C@H]1OC(=O)[C@H](C)[C@@H](O[C@H]2C[C@@](C)(OC)[C@@H](O)[C@H](C)O2)[C@H](C)[C@@H](O[C@@H]2O[C@H](C)C[C@H](N(C)C)[C@H]2O)[C@](C)(O)C[C@@H](C)CN(C)[C@H](C)[C@@H](O)[C@]1(C)O,parasite load remaining,[9],58.8% (inactive) and 152% (inactive) and 299% (inactive)
same,viability,[9],118% and 82.2% and 91.4%
same,fluorescence ratio,[2],1.05 (inactive)
same,inhibition,[3],1.36% (inactive)
same,inhibition,[4],-1.24% (inactive)
same,fluorescence ratio,[5],1.02 (inactive)
same,mean signal,[6],266 (inactive)
same,red/green cell ratio (normalised),[7],1.25 (inactive)
same,normalised cell number,[7]; [11],1.02
same,normalised cell number,[7]; [12],1.27
same,fold change,[10]; [15],0.953 (inactive) and 0.891 (inactive)
same,fold change,[10]; [16],2.3 and 7.33
same,cell count,[10]; [17],9960 and 9940
same,cell count,[10]; [18],10500 and 11200
same,log fold change Tl+ flux,F380Y,0.0649 (inactive)
same,log fold change Tl+ flux,F380Y/beta1,0.00314 (inactive)
same,log fold change Tl+ flux,F380Y/beta2Delta,0.0029 (inactive)
same,log fold change Tl+ flux,F380Y/beta4,-0.0644 (inactive)
same,log fold change Tl+ flux,[1],-0.014 (inactive)
same,log fold change Tl+ flux,R275C,0.011 (inactive)
same,log fold change Tl+ flux,R275C/beta1,0.0228 (inactive)
same,log fold change Tl+ flux,R275C/beta2Delta,-0.0452 (inactive)
same,log fold change Tl+ flux,R275C/beta4,-0.073 (inactive)
same,log fold change Tl+ flux,R275C/Slo1WT/beta2,0.026 (inactive)
CN/C(=C\[N+](=O)[O-])NCCSCc1csc(CN(C)C)n1,parasite load remaining,[9],44.5% (inactive) and 113% (inactive)
same,viability,[9],104% and 78.4%
same,fluorescence ratio,[2],1.02 (inactive)
same,inhibition,[3],1.19% (inactive)
same,inhibition,[4],-0.1% (inactive)
same,fluorescence ratio,[5],0.97 (inactive)
same,mean signal,[6],274 (inactive)
same,red/green cell ratio (normalised),[7],0.9 (inactive)
same,normalised cell number,[7]; [11],1.14
same,normalised cell number,[7]; [12],1.02
same,fold change,[10]; [15],0.871 (inactive)
same,fold change,[10]; [16],5.48
same,cell count,[10]; [17],11400
same,cell count,[10]; [18],13100
same,log fold change Tl+ flux,F380Y,0.0132 (inactive)
same,log fold change Tl+ flux,F380Y/beta1,-0.0313 (inactive)
same,log fold change Tl+ flux,F380Y/beta2Delta,0.0292 (inactive)
same,log fold change Tl+ flux,F380Y/beta4,0.0177 (inactive)
same,log fold change Tl+ flux,[1],-0.0126 (inactive)
same,log fold change Tl+ flux,R275C,0.0141 (inactive)
same,log fold change Tl+ flux,R275C/beta1,-0.02 (inactive)
same,log fold change Tl+ flux,R275C/beta2Delta,-0.0114 (inactive)
same,log fold change Tl+ flux,R275C/beta4,-0.00775 (inactive)
same,log fold change Tl+ flux,R275C/Slo1WT/beta2,0.0359 (inactive)
CN1CC(=O)N2[C@H](c3ccc4c(c3)OCO4)c3[nH]c4ccccc4c3C[C@@H]2C1=O,parasite load remaining,[9],101% (inactive)
same,viability,[9],81.8%
same,fluorescence ratio,[2],1 (inactive)
same,inhibition,[3],-0.4% (inactive)
same,inhibition,[4],-0.1% (inactive)
same,fluorescence ratio,[5],1 (inactive)
same,mean signal,[6],261 (inactive)
same,red/green cell ratio (normalised),[7],1 (inactive)
same,normalised cell number,[7]; [11],1.08
same,normalised cell number,[7]; [12],1.07
same,log fold change Tl+ flux,F380Y,0.0711 (inactive)
same,log fold change Tl+ flux,F380Y/beta1,0.0938 (inactive)
same,log fold change Tl+ flux,F380Y/beta2Delta,0.00366 (inactive)
same,log fold change Tl+ flux,F380Y/beta4,0.0361 (inactive)
same,log fold change Tl+ flux,[1],-0.0237 (inactive)
same,log fold change Tl+ flux,R275C,-0.0348 (inactive)
same,log fold change Tl+ flux,R275C/beta1,0.198 (active)
same,log fold change Tl+ flux,R275C/beta2Delta,0.0543 (inactive)
same,log fold change Tl+ flux,R275C/beta4,0.0558 (inactive)
same,log fold change Tl+ flux,R275C/Slo1WT/beta2,0.00498 (inactive)
CN(C)CCOc1ccc(/C(=C(/CCCl)c2ccccc2)c2ccccc2)cc1,parasite load remaining,[9],2.65% (inactive) and 4% (inactive)
same,viability,[9],97.2% and 73.5%
same,fluorescence ratio,[2],0.79 (active)
same,inhibition,[3],-1.97% (inactive)
same,inhibition,[4],20.1% (inactive)
same,fluorescence ratio,[5],0.82 (inactive)
same,mean signal,[6],204 (inactive)
same,red/green cell ratio (normalised),[7],0.97 (inactive)
same,normalised cell number,[7]; [11],1.07
same,normalised cell number,[7]; [12],1.04
same,fold change,[10]; [15],0.93 (inactive) and 0.787 (inactive)
same,fold change,[10]; [16],0.696 and 1.39
same,cell count,[10]; [17],6550 and 5410
same,cell count,[10]; [18],7040 and 6880
same,z-score,[8]; [13],-2.09 (inactive) and -0.316 (inactive)
same,z-score,[8]; [14],-0.803 and -1.13
same,log fold change Tl+ flux,F380Y,0.00227 (inactive)
same,log fold change Tl+ flux,F380Y/beta1,-0.0377 (inactive)
same,log fold change Tl+ flux,F380Y/beta2Delta,0.0156 (inactive)
same,log fold change Tl+ flux,F380Y/beta4,0.0185 (inactive)
same,log fold change Tl+ flux,[1],-0.0413 (inactive)
same,log fold change Tl+ flux,R275C,-0.0555 (inactive)
same,log fold change Tl+ flux,R275C/beta1,0.25 (active)
same,log fold change Tl+ flux,R275C/beta2Delta,-0.123 (active)
same,log fold change Tl+ flux,R275C/beta4,-0.0377 (inactive)
same,log fold change Tl+ flux,R275C/Slo1WT/beta2,-0.045 (inactive)
